Assay outcomes as filed in PubChem.
Peg3 prom inh = Peg3 promoter-driven luciferase inhibitors, primary screen, cell-based, HeLa, luciferase luminescence. 360,000 compounds, 1.7% hits. HeLa PEG-Prom luciferase reporter, overnight. inhibition, % at 20 µM;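 active means inhibition of at least 50% at 20 µM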
HIF-2a block = HIF-2a reporter inhibitors, primary screen, luminescence, 786-0 RCC cells. 786-0 RCC cells HIF-2a reporter, luciferase luminescence, overnight. inhibition, % at 18.8 µM. 360,000 compounds, 0.72% hits. AID 624352, 2012;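 active means inhibition of the luminescence signal of 40% or more relative to plate controls, in a single-dose primary screen at 18.75 µM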
CF NFkB inh = inhibitors of PAF-induced NF-kB signaling, primary screen, cell-based, GFP fluorescence, uHTS; KKLEB NF-kB-GFP reporter, GFP fluorescence overnight; inhibition, % at 5 µM; 360,000 compounds, 0.86% hits; AID 588850, 2011;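 active means at least 50% inhibition at 5 µM, scaled per plate between neutral and stimulator controls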;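 further: PAF is a Pseudomonas aeruginosa culture filtrate used as stimulus; plate controls were PAF-stimulated DMSO wells for no effect and unstimulated DMSO wells for full effect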
MITF TRPM1 inh = inhibitors of MITF-dependent TRPM1 promoter reporter, primary screen, cell-based, SK-MEL-5, single point, luciferase; SK-MEL-5 TRPM1 promoter luciferase, 24 h; inhibition, % at 12.5 µM; 330,000 compounds, 0.83% hits; AID 488899, 2010;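 active means mean inhibition across replicates of 60% or more, whatever share of single replicates reaches that level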
KKLEB cytotox = cytotoxicity in KKLEB CF airway cells, primary screen, cytotoxicity control for CF NF-kB inhibitor project, cell-based, uHTS, fluorescence assay plates. KKLEB CF airway cells viability, ATPlite luminescence, overnight; hits give low values; cells stimulated with P. aeruginosa culture filtrate. activity change (cytotoxicity), % at 5 µM. 360,000 compounds, 0.36% hits. AID 602141, 2011;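 active means corrected activity change at or below -50% at 5 µM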
B2AR ag = beta2AR agonists driving receptor internalization, primary screen, cell-based, FAP fluorogen, flow cytometry; response, % (concentration not given with the values); Am2.2-beta2AR cells; 340,000 compounds, 0.43% hits; Beta-2 adrenergic receptor (Homo sapiens), P07550;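 active means response above a set limit, near 3 SD of response in nonfluorescent compounds, cut at about 42% in these data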
Target sequence (P07550 whole entry, looked up): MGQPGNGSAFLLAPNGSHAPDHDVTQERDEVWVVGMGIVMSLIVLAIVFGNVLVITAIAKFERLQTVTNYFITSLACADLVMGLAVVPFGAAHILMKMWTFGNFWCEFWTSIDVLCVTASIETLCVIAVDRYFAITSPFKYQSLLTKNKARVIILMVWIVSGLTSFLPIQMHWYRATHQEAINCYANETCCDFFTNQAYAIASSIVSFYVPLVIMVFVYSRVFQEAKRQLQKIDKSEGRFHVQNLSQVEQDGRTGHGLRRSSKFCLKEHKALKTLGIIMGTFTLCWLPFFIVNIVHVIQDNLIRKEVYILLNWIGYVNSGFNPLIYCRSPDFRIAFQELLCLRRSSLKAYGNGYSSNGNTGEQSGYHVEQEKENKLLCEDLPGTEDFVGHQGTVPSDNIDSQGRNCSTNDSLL
* marks the source's active call; other numbers are inactive results; ? = inconclusive; . = not tested or not shown. A selection: hits, their analogues and other compounds. The true share with any hit is near 2.8%.

SMILES	Peg3 prom inh	HIF-2a block	CF NFkB inh	MITF TRPM1 inh	KKLEB cytotox	B2AR ag
CCN(CC)c1ccc(/C=C(\C#N)c2ccccn2)cc1	0	-59	-11	-25	-50*	-11
O=C1N(c2ccccc2C(F)(F)F)O[C@]1(c1ccccc1)C1CCCC1	77*	5	47	17	1	4
Cc1sc2nc(C(C)C)nc(SCC(=O)N3c4ccccc4CC3C)c2c1C (stereo unspecified)	11	20	8	-2	-20	-1
CN(C(=O)c1cccc(NC(=O)Cc2cccc(NC(=O)C3CCN(C(=O)C4CCC4)CC3)c2)c1)C1CC1	9	11	4	4	4	-5
CCN(c1ccccc1)S(=O)(=O)c1ccc(OC)c(NC(=O)c2ccco2)c1	26	9	19	.	-13	.
CC(=O)NC(c1ccc(F)c(F)c1)c1nc(-c2cccc(C(F)(F)F)c2)cs1 (stereo unspecified)	-5	-29	-4	.	-14	.
CCCCn1c(=N)n(CC(O)COc2ccc(C)cc2)c2ccccc21 (stereo unspecified)	72*	0	-8	43	-6	26
CCOC(=O)c1cc2c(N)c(C(=O)c3cc(C#N)c(SC)nc3C)sc2nc1C	28	-4	48	9	-64*	13
CC1CN(C(=O)COC(=O)/C=C/c2ccccc2)CC(C)O1 (stereo unspecified)	4	6	-13	.	10	.
CCCC(=O)NC1=C(Cl)C(=O)c2ccccc2C1=O	98*	95*	17	101*	16	38
OC[C@@H]1CN(Cc2ccc(F)cc2)C[C@H](n2cnc3c(N4CCN(c5ccccc5)CC4)ncnc32)O1	17	-12	-4	.	6	.
Cc1ccc(-c2nn(-c3ccccc3)cc2CN(Cc2ccccc2)C(=O)c2ccco2)o1	65*	26	-2	5	5	24
Cc1sc(NC(=O)Cn2[nH]c(=O)c3ccccc3c2=O)nc1-c1ccccc1	63*	-33	16	12	-2	3
CCOC(=O)N1CCC(NC(=S)Nc2ccc3nc(N4CCN(CC)CC4)cc(C)c3c2)CC1	-1	13	17	16	-11	50*
CC1(C(=O)Nc2nccs2)CCN1C(=O)CC(c1ccccc1)c1ccccc1 (stereo unspecified)	18	9	-5	.	11	.
COc1ccc(-c2ccc(CN3C(C)C(=O)N(Cc4cn(Cc5ccco5)nn4)CCS3(=O)=O)cc2)cc1 (stereo unspecified)	-14	-18	32	.	-11	.
CCOC(=O)N1CCN(C(C(=O)NC2CCCC2)c2ccco2)CC1 (stereo unspecified)	.	-6	.	.	.	.
COC(=O)c1cccc(CN2C(=O)C(C)Oc3ccc(C)cc32)c1 (stereo unspecified)	21	13	16	.	-16	.
O=C(COC(=O)c1ccccc1NCCO)NCc1cccs1	-33	-44	2	-16	15	5
CCc1ccc(NC2=NCC(c3ccccc3)S2)cc1 (stereo unspecified)	-276	-331	-5	-45	4	67*
COc1cccc(C(C(=O)NC2CCCC2)N2CCN(c3cc(C)ccc3C)CC2)c1OC (stereo unspecified)	.	-1	.	.	.	.
COc1cc(-c2ccc3sc(-c4ccsc4)c(C#CCO)c3c2)cc(OC)c1OC	56*	-4	9	-4	8	13
COc1cc(C(=O)NC2CCN(C)CC2)ccc1Nc1ncc2c(n1)N(C1CCCCC1)CCC(=O)N2C	91*	-37	-101	?	-26	-11
COc1ccc(C(=O)C=Cc2ccc(OCc3ccccc3)c(OC)c2)cc1OC	80*	21	0	.	-16	.
COc1cc2ncnc(NCc3ccccc3)c2cc1OC	17	17	14	6	-2	-5
Cc1ccc2nc(-c3cccc(Br)c3)c(Cc3cccc(Cl)c3)n2c1	-227	-217	-8	.	-2	.
CC(Oc1cccc(Br)c1)C(=O)NNC(=O)c1ccccn1 (stereo unspecified)	32	2	-6	82*	-8	5
